Results published in PubChem BioAssay AID1688 (National Center for Advancing Translational Sciences (NCATS), 2009).
The campaign covered roughly 220,000 compounds. About 2,400 (1.1%) were called active. Not shown: some 7% with an inconclusive outcome. Shown is part of a subset that was picked to be rich in actives. Unmarked numbers belong to inactive results. Calls come from the whole dose curve; as a rule, active = well fitted inhibition curve with a large enough effect; inconclusive = small, poorly fitted or top-dose-only effect, or effect the other way; inactive = no such curve, though single readings can be large or run the other way.

Test: qHTS Multiplex Assay to Identify Dual Action Probes in a Cell Model of Huntington: Aggregate Formation (GFP); note: nearly all actives have a fitted effect of over 60% in size
Conditions: PC12 HttQ103-GFP aggregates, Acumen cytometry, 40 h; series mostly up to 9.22 µM; activity change, negative = inhibition: at the top concentration
Summary of the method: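 Quantitative HTS on tebufenozide-induced (100 nM) PC12 cells stably expressing polyQ103 Huntingtin exon 1–GFP. Reduction of bright GFP aggregates, detected by laser scanning cytometry after lysis, identified actives across the titration.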
% is set by controls: 0 for no effect and ±100 for the full control effect; potency is the fitted concentration of half-maximal effect.

SMILES	activity change, negative = inhibition	Potency
COc1cc(NC(=O)c2cccnc2SC)cc(OC)c1	-3.73% [at 46.1 µM]	
CSC1=NC2(C)CCCCC2C12C=CC(=O)C=C2 (stereo not drawn)	7.52%	
O=S(=O)(Nc1ccccn1)c1ccc(Oc2ccccc2)cc1	-9.45% [at 46.1 µM]	
Cc1ccc(NNC(=O)c2cccs2)cc1Cl	19%	
O=C(CCCCCNC(=O)c1ccccc1)N/N=C/c1ccccc1	10.1% [at 46.1 µM]	
CC(C)(C)n1cnnc1Sc1ccc([N+](=O)[O-])cn1	4.48%	
CN(C)C(=O)c1coc2nc3ccccc3nc12	8.88%	
S=c1[nH]nc(-c2cc(-c3ccsc3)n[nH]2)n1-c1ccccc1	-11.3%	
CC(C)(C)NC(=O)/C(=C/c1cccnc1)NC(=O)c1ccco1	22.8%	
Cn1cc(S(=O)(=O)NC(c2ccccc2)c2ccccc2)c(=O)n(C)c1=O	25.8%	
C/C=N/N(c1ccccc1)c1ccccc1	13.7%	
CSc1nc2ccc(NC(=O)c3c(F)cccc3F)cc2s1	-18.4% [at 46.1 µM]	
O=C(Nc1nc2ccc([N+](=O)[O-])cc2s1)c1ccncc1	16.4%	
O=C(Nc1cnn(Cc2ccc(Cl)cc2)c1)C1CCCC1		0.794 µM (active)
O=C(CC(=O)Nc1ccc(Cl)c(Cl)c1)N/N=C/c1ccc(O)cc1	-2.59% [at 46.1 µM]	
COc1cccc(OC)c1C(=O)Nc1ccc(Cc2ccncc2)cc1	9.12% [at 46.1 µM]	
Fc1ccccc1/C=N/n1c(-c2cccnc2)n[nH]c1=S	-12.6%	
COc1cccc(-c2nnc(NC(=O)c3ccc(S(=O)(=O)N(CC(C)C)CC(C)C)cc3)o2)c1		5.01 µM (active)
CCCCNc1nc2c(c(=O)n(C)c(=O)n2C)n1Cc1cccc(OC)c1		7.08 µM (active)
O=C(Cc1ccc2c(c1)CCCC2)Nc1ccccc1Cl	-12.7% [at 46.1 µM]	
CCOc1ccc(NC(=O)CCC(=O)N/N=C/c2ccc([N+](=O)[O-])s2)cc1	-1.14% [at 46.1 µM]	

SMILES	activity change, negative = inhibition	Potency
O=C(CCC(=O)Nc1ccccc1)N/N=C/c1ccccc1F	10.3% [at 46.1 µM]	
O=C(Nc1cc(C(F)(F)F)ccc1Cl)c1cc(C2CC2)on1	-12.3% [at 46.1 µM]	
COc1ccc(Cc2cc(-c3ccc(F)cc3)n[nH]c2=O)cc1	-2.71%	
COc1ccc(OCCC(=O)c2ccc(OC)cc2)cc1	18.6%	
O=C(Nc1ccc(Br)cn1)C1CCN(S(=O)(=O)c2cccs2)CC1	-30.3%	
NC(=O)C(=O)N/N=C/c1ccc([N+](=O)[O-])o1	-100% [at 46.1 µM]	
Cc1ccc2c(c1)c1ncnc(N3CCc4ccccc4C3)c1n2C		11.2 µM (active)
NCCCCC(N)C(=O)O (stereo not drawn)	-9.12% [at 46.1 µM]	
Cc1ncn2cc(-c3ccc(Cl)cc3Cl)[nH]c(=O)c12	-41.8%	
Cc1nnc(N/N=C/c2ccccn2)[nH]c1=O	-25.2%	
CCN1/C(=C/c2ccc3ccc(C)cc3[n+]2CC)Sc2ccccc21		7.94 µM (active)
Cc1nc(CNS(=O)(=O)c2cccnc2)cs1	12.4% [at 46.1 µM]	
Cn1nccc1CNC(=O)c1ccnn1C	17.5% [at 46.1 µM]	
O=C(Nc1ccncc1)c1c(F)cccc1F		12.6 µM (active)
O=C(CCl)Nc1ccc(Sc2ccc(NC(=O)CCl)cc2)cc1	21.2%	
CC(C)(O)c1ccccc1CC[C@H](SCC1(CC(=O)O)CC1)c1cccc(/C=C/c2ccc3ccc(Cl)cc3n2)c1	6.98% [at 46.1 µM]	
CSc1nc(-c2ccccc2)nc(C(Cl)Cl)n1		11.2 µM (active)
O=C(N/N=C/c1ccc2c(c1)OCO2)c1ccc(Cn2cc([N+](=O)[O-])cn2)o1	16.5% [at 46.1 µM]	
CC1=CC(C)(C)NC(=S)N1NC(=O)c1ccccc1Cl	-29.3%	
CC(=O)Nc1cccc(OCC(=O)/C=C2\N(C)c3ccccc3C2(C)C)c1		11.2 µM (active)
CCNc1nc(Oc2ccc(C(=O)OC)cc2)nc(N2CCOCC2)n1	12.1%	

SMILES	activity change, negative = inhibition	Potency
COc1ccc(NC(=O)C(Br)C(C)C)cc1 (stereo not drawn)		0.891 µM (active)
O=C(Nc1cccc(C(F)(F)F)c1)c1cnccn1	-11%	
CCc1cc(CNC(=O)CC2C(=O)NCCN2Cc2ccccc2C(F)(F)F)on1 (stereo not drawn)	-15.2%	
NC(=O)Cc1ccc2c(c1)[nH]c1ccccc12	14%	
O=C(c1ccccc1-c1ccccc1)N1CCOCC1	1.58% [at 46.1 µM]	
COC(=O)c1cccc(NS(C)(=O)=O)c1	4.68%	
CCn1c(NCCc2ccc(OC)c(OC)c2)nc2c1c(=O)n(C)c(=O)n2C	-18.1% [at 46.1 µM]	
CN(C(=O)CCn1c(=S)oc2ccccc21)C1CCCCC1	-13.5%	
CCc1cc2c(N3CCN(c4nnc(CC)s4)CC3)ncnc2s1		17.8 µM (active)
COc1ccc2c(c1)SC(C)CC2=O (stereo not drawn)	16.9% [at 46.1 µM]	
COC(=O)c1ccccc1NC(=O)CSc1nnnn1C	-29.7% [at 46.1 µM]	
C=CCN(c1ccccc1C(=O)NCC(=O)OCC)S(=O)(=O)c1ccc(C)cc1	-26.8%	
Cn1nc(-c2ccc(Cl)cc2)c2cc(C(=O)NCc3ccco3)sc21		20 µM (active)
CC(=O)c1ccc(NC(=S)NC(=O)CC(C)C)cc1	-8.99% [at 46.1 µM]	
COc1ccc(S(=O)(=O)Nc2cccnc2)c(Cl)c1Cl	1.71%	
COc1ccc(-c2cc(C(F)(F)F)nc(SCC(=O)Nc3ccc4c(c3)OCO4)n2)cc1OC	-7.98% [at 46.1 µM]	
CCCc1nc2oc3c(=O)[nH]cnc3c2c2c1COC(C)(C)C2	9.46%	
CCN1/C(=C/C(=S)Nc2ccccc2)Sc2ccccc21	4.06%	
O=[N+]([O-])/C=C1\CCCCCN1	18.3%	
O=c1c2ccccc2nc2n1C(CSc1ccc(Cl)cc1)CN2 (stereo not drawn)	9.06% [at 46.1 µM]	
Cc1nnc(C)c2c(C)n(N)c(C)c12	0.29%	
